The target of one assay is Albumin (Bos taurus) (UniProt P02769). Kind of assay: bovine serum albumin binders on microarray, profiling panel, artefact control for SMM control protein annotation, biochemical, small-molecule microarray, Alexa647 label, 635/667 nm fluorescence (AID 1118).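 Also: score merges 667 nm emission intensity and signal-to-noise per printed compound spot.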 The note with it: BSA-A647 binding, fluorescence 635 nm, higher = more signal.
Assay [1] in a line: small-molecule microarray binders of probe aXIP, primary screen, biochemical, NeuroSMM set, 635/667 nm fluorescence (AID 1119).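 Also: probe is the protein aXip251-270 applied at 1 µg/mL to compound-printed slides; binding of probe to printed compounds measured as 667 nm fluorescence plus signal to noise.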 Particulars: higher = more signal, called active from +8 up or from −8 down.
Assay [2] can be described thus: small-molecule binders of probe aNOTCH3, primary screen, biochemical, small-molecule microarray, 635/667 nm fluorescence (AID 1120).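 Also: probe is a biotin-tagged antibody raised against NOTCH3 rather than NOTCH3 protein; score merges spot fluorescence near 667 nm with spot signal to noise.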 The note with it: higher = more signal.
Assay [3] in a line: small-molecule binders of probe aNOTCH2, primary screen, biochemical, small-molecule microarray, 635/667 nm fluorescence (AID 1121).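 Also: score merges feature fluorescence read at 667 nm with its signal to noise.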 The note with it: higher = more signal.
The target of assay [4] is Carbonic anhydrase 2 (Homo sapiens) (UniProt P00918). Kind of assay: CAII small-molecule binders, profiling panel, biochemical, small-molecule microarray, Alexa647-labelled CAII (AID 1122). The note with it: CAII-A647 binding fluorescence, higher = more signal.
Assay [5] in a line: COS7 lysate on small-molecule microarray, probe aHis, 635 nm (AID 1123).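 Also: z-score combines 667nm fluorescence intensity with signal-to-noise per printed compound spot.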 Particulars: COS7 cell lysate, fluorescence, higher = more signal.
Assay [6] can be described thus: compound binding in COS7 lysate, probe aLAP1, primary screen, cell lysate, small-molecule microarray (AID 1124).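 Also: lysate comes from COS7 cells expressing LAP1 and is applied at 0.3 µg/mL; score merges spot fluorescence near 667 nm with signal-to-noise over triplicate slides.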 The note with it: probe aLAP1, fluorescence, higher = more signal.
The subject of a further assay is Sam68 (KHDRBS1). Kind of assay: Sam68 small-molecule binders, primary screen, biochemical, small-molecule microarray, 635 nm fluorescence (AID 1125).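 Also: score merges 667 nm channel intensity with signal to noise over triplicate slides.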 Particulars: small-molecule microarray binding, higher = more signal.
In assay [7] the test system is Chordin-like protein 2 (CHRDL2). Kind of assay: CHRDL2 small-molecule binders, primary screen, biochemical, small-molecule microarray, 635 nm fluorescence (AID 1126).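 Also: printed compound slides probed with Chrdl2 protein at 4 µg/mL for 1 h at 4 C; score merges 667 nm emission intensity with signal to noise over three replicate slides.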 The note with it: small-molecule microarray binding, fluorescence 635 nm; higher = more signal.
Assay [8] concerns the target Concanavalin-A (Canavalia ensiformis) (UniProt P02866). Kind of assay: ConA small-molecule binders, primary screen, artefact control for SMM control protein annotation, biochemical, small-molecule microarray, Alexa647 label, 635 nm (AID 1127).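 Also: z combines 667 nm emission intensity with signal-to-noise across three replicate slides.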 The note with it: ConA-A647 binding fluorescence, higher = more signal.
Assay [9] can be described thus: anti-His antibody binders, primary screen, artefact control for SMM control protein annotation, biochemical, small-molecule microarray, 635 nm fluorescence (AID 1128).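 Also: score merges feature fluorescence with signal-to-noise for each printed compound spot.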 The note with it: anti-His Alexa647 antibody binding, higher = more signal.
Assay [10] relates to Human papillomavirus type 1a E7 protein (residues 1-88). Kind of assay: HPV1a E7 small-molecule binders, primary screen, biochemical, small-molecule microarray, residues 1-88, 635 nm (AID 1129). Particulars: small-molecule microarray binding, fluorescence 635 nm; higher = more signal.
Assay [11] has as its target Focal adhesion kinase 1 (Homo sapiens) (UniProt Q05397). Kind of assay: small-molecule microarray binders of FAK, primary screen, biochemical, 635/667 nm fluorescence, BSA, DTT (AID 1130).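 Also: composite of spot emission at 667 nm and signal to noise over triplicate slides.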 The note with it: PTK2 binding, 635 nm fluorescence, higher = more signal.
Assay [12] deals with Fibrinogen (Alexa647-labelled). Kind of assay: fibrinogen binders on compound microarrays, profiling panel, artefact control for SMM control-protein annotation, biochemical, small-molecule microarray, 635/667 nm fluorescence (AID 1131).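 Also: z-score merges 667 nm fluorescence with per-spot signal-to-noise over triplicate slides.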 The note with it: fibrinogen-A647 binding fluorescence, higher = more signal.
The target in assay [13] is Follistatin (Homo sapiens) (UniProt P19883). Kind of assay: follistatin binders on small-molecule microarrays, primary screen, biochemical, small-molecule microarray, 635/667 nm fluorescence (AID 1132). The note with it: FST binding, 635 nm fluorescence, higher = more signal.
Follistatin (Homo sapiens), sequence (P19883 whole entry, looked up): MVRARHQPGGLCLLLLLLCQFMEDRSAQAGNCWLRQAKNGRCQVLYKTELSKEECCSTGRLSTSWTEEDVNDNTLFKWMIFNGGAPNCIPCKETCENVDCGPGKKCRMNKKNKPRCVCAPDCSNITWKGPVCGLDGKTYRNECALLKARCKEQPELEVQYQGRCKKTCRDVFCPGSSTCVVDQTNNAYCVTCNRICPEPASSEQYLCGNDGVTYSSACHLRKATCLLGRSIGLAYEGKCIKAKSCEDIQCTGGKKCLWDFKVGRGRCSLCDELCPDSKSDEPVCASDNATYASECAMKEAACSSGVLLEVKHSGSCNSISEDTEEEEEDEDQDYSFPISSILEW
Assay [14] deals with Fibroblast growth factor 2 (Homo sapiens) (UniProt P09038). Kind of assay: FGF2 binders on small-molecule microarrays, primary screen, biochemical, small-molecule microarray, 635/667 nm fluorescence (AID 1133). The note with it: small-molecule microarray binding, FGF2, fluorescence 635/667; higher = more signal.
Fibroblast growth factor 2 (Homo sapiens), sequence (P09038 whole entry, looked up): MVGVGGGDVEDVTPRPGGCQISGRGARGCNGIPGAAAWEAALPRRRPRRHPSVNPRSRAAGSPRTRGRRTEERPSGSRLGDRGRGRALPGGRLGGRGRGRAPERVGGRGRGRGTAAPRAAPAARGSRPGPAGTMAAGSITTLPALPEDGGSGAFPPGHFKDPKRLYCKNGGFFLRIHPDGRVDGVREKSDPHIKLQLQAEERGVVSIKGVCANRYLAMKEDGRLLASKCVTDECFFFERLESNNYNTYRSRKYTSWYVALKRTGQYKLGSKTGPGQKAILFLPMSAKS
Assay [15] can be described thus: mitochondrial membrane potential change in A549 cells, profiling panel, cell-based, JC-1 fluorescence, basal, 24 h, 100 nL (AID 1138).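 Also: A549 lung adenocarcinoma cells under basal conditions with no added stimulus; test concentration not given here.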 Particulars: higher = more signal.
In the next assay the test system is Lefty1. Kind of assay: Lefty1 binders on small-molecule microarrays, primary screen, biochemical, small-molecule microarray, 635/667 nm fluorescence (AID 1139). The note with it: small-molecule microarray binding, fluorescence 635/667; higher = more signal.
Assay [16] deals with wheat germ agglutinin (Triticum aestivum), Alexa647-labelled. Kind of assay: wheat germ agglutinin binders on compound microarrays, profiling panel, artefact control for SMM control-protein annotation, biochemical, small-molecule microarray, 635/667 nm fluorescence (AID 1140).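 Also: score merges 667 nm feature emission with signal to noise over triplicate slides.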 Particulars: WGA-A647 binding, 635 nm fluorescence, higher = more signal.
In assay [17] the target is Luciferin 4-monooxygenase (Photinus pyralis) (UniProt P08659). Kind of assay: firefly luciferase enzyme inhibitors, primary screen, biochemical, luminescence, purified enzyme, 2006 set (AID 1141).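 Also: cell-free assay with purified firefly luciferase at 100 ng per well in PBS; test concentration not given here.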 Particulars: SteadyGlo luminescence, 30 min, higher = more signal, called active from +8 up or from −8 down.
Luciferin 4-monooxygenase (Photinus pyralis), sequence (P08659 whole entry, looked up): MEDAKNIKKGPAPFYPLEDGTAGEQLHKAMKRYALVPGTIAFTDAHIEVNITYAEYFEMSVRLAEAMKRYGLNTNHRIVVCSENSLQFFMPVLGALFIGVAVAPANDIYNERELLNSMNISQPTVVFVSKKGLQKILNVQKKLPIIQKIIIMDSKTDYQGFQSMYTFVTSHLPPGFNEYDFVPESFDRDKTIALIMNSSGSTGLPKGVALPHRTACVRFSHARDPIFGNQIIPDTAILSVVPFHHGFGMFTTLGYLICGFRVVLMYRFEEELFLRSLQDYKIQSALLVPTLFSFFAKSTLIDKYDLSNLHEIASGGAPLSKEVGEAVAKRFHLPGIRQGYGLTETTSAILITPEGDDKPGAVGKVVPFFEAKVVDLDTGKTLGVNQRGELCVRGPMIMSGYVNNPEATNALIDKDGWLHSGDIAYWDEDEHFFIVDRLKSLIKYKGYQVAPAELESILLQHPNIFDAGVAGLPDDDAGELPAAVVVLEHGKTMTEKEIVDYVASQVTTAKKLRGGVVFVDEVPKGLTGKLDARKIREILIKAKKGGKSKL

Calls of active or inactive are those of the source.

Albumin (Bos taurus), sequence (P02769 whole entry, looked up): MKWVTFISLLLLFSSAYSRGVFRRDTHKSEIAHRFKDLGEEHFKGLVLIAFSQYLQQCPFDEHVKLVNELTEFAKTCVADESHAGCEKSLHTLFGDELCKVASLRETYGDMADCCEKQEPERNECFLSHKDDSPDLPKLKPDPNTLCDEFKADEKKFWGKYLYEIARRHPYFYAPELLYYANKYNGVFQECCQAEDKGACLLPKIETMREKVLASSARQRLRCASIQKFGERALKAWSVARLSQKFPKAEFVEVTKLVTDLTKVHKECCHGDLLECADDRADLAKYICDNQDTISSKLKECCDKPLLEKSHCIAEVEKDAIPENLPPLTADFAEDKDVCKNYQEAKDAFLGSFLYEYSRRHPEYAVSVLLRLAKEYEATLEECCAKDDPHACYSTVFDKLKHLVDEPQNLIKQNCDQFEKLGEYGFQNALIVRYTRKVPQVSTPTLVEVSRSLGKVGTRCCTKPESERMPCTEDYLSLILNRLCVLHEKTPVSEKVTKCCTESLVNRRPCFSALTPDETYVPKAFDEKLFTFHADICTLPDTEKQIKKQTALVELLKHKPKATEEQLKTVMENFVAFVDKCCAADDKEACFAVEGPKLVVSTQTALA
Concanavalin-A (Canavalia ensiformis), sequence (P02866 whole entry, looked up): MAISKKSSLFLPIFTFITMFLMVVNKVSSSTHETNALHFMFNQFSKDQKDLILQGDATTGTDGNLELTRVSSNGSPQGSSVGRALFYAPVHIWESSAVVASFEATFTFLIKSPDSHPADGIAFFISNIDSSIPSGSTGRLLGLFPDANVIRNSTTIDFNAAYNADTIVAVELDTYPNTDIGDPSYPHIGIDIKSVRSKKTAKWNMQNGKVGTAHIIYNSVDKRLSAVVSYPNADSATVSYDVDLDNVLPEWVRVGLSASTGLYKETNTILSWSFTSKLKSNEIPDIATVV
Focal adhesion kinase 1 (Homo sapiens), sequence (Q05397 whole entry, looked up): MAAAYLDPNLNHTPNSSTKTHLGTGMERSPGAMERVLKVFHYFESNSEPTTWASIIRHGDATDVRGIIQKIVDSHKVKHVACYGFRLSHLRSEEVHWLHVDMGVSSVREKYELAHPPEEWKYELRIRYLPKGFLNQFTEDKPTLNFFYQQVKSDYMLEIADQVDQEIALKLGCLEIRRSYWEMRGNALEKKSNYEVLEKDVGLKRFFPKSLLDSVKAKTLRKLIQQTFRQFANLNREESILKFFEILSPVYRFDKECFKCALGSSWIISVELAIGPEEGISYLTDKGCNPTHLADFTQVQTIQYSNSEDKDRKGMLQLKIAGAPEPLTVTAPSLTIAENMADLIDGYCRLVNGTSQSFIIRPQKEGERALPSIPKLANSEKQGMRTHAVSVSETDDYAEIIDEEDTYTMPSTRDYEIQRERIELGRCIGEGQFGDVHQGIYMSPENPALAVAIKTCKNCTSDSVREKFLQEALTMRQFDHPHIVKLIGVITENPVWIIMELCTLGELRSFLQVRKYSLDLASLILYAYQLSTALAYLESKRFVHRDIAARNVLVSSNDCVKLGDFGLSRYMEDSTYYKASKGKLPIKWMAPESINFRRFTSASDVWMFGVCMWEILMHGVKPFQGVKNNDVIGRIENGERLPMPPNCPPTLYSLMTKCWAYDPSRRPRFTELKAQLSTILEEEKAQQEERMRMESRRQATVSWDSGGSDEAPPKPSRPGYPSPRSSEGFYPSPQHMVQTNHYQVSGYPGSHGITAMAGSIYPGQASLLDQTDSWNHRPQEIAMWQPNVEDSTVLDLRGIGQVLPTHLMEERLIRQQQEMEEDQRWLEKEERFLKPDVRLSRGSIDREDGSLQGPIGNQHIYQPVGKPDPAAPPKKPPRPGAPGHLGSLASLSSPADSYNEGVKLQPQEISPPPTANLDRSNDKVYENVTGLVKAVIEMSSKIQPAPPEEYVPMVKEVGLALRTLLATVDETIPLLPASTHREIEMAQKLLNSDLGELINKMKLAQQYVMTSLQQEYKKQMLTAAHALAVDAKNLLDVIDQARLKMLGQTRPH

Take `C=C(COC)/C(=C/C[C@H](OC(C)=O)c1ccc(OCCO)cc1)c1cnc2ccccc2c1`: the composite z-score with Albumin (Bos taurus) is 0.0916; in assay [2] it was 0.196; in [3], -0.108; in assay [4], 0.797; in assay [5] it was 0.193; in [6], -0.0578. The composite z-score in the assay on Sam68 (KHDRBS1) was 1.27; in [7], 1.24; in assay [8] it was 1.05; in assay [9] it was -0.418; in assay [10], 1.14; in assay [11], 0.771. Moreover, the composite z-score in assay [12] was 0.333; in [13], 1.4; in [14], 0.813; with Lefty1 it was 1.27; in assay [16], 1.23. The composite Z-score in assay [1] was -0.0473 (inactive). For the same compound, the z-score is 1.8 in assay [15] and -1.81 (inactive) in assay [17].

Turning to `CC(C)NC(=O)[C@@]1(Cc2ccccc2I)c2ccccc2C(=O)N(C2CCCCC2)[C@H]1c1ccc(CO)cc1`, the composite z-score was found to be 0.965 with Albumin (Bos taurus); 0.233 in assay [2]; 0.076 in [3]; 0.312 in assay [4]; 2.55 in assay [5]; 0.429 in assay [6]. Also, the composite z-score was determined as 1.31 with Sam68 (KHDRBS1); 0.127 in [7]; 1.1 in assay [8]; 2.52 in [9]; 1.24 in assay [10]; 0.628 in assay [11]. The composite z-score in assay [12] worked out at 0.991; in [13], 1.17; in assay [14], 0.148; in the assay on Lefty1, 0.227; in assay [16], 0.916. Moreover, the composite Z-score in assay [1] was 0.256 (inactive). In addition, the z-score in assay [15] is -0.105; in assay [17] it was 0.95 (inactive).

For the compound `COC(=O)[C@@]1(Cc2ccc(OC)cc2)[C@H]2c3cc(C(=O)N(C)C)n(CCc4ccc(OC)c(Br)c4)c3C[C@H]2CN1C(=O)c1ccccc1`, the composite z-score in the assay with Albumin (Bos taurus) is 1.11; in [2], 0.831; in assay [3], 0.395; in assay [4] it was 0.718; in [5], 2.9; in [6], 0.482. Further, the composite z-score was 1.29 in the assay on Sam68 (KHDRBS1); -1.11 in [7]; 1.2 in assay [8]; 2.28 in [9]; 1.23 in assay [10]; 2.29 in [11]. For the same compound, the composite z-score in assay [12] is 0.891; in assay [13], 0.85; in assay [14], -0.763; in the assay with Lefty1, -0.545; in [16] it was 1.37. For the same compound, the composite Z-score in [1] was -0.665 (inactive). The z-score was 0.37 in assay [15] and 0.253 (inactive) in assay [17].

In the case of `C=CCN1C(=O)[C@@]2(Cc3ccccc3)N=C(c3ccc(OCCCO)cc3)O[C@H]2c2ccccc21`, the composite z-score in the assay with Albumin (Bos taurus) was determined as 0.174; in assay [2] it was 0.0635; in assay [3], 0.2; in assay [4], 0.622; in assay [5] it was 2.83; in assay [6], 0.66. Further, the composite z-score in the assay on Sam68 (KHDRBS1) stood at 1.29; in assay [7], 1.23; in assay [8], 1.15; in assay [9] it was 1.69; in [10] it was 1.23; in [11], 0.665. Further, the composite z-score in [12] was found to be 0.578; in assay [13], 1.39; in assay [14], 1.08; in the assay with Lefty1 it was 0.398; in assay [16], 0.648. The composite Z-score in assay [1] was 1.06 (inactive). For the same compound, the z-score in [15] was -0.993; in [17], -5.51 (inactive).

As for `C#CCCCON=C1C[C@@H](O)[C@@H](O)[C@@H]2[C@@H]3C(=O)N(Cc4ccc5c(c4)OCO5)C(=O)[C@@H]3CC[C@H]12`, the composite z-score with Albumin (Bos taurus) was 0.86; in assay [2] it was 0.116; in assay [3] it was -0.181; in assay [4], 0.495; in [5], 1.21; in assay [6], 0.786. Further, the composite z-score in the assay on Sam68 (KHDRBS1) came to 1.15; in assay [7], 0.558; in [8], 0.752; in [9], 0.833; in assay [10] it was 0.57; in assay [11], 0.168. For the same compound, the composite z-score in assay [12] was 0.573; in assay [13] it was 1.03; in [14], 0.4; in the assay with Lefty1 it was 1.59; in [16] it was -0.142. For the same compound, the composite Z-score in [1] was 0.756 (inactive). The results for the z-score in [15] and in assay [17] were -0.421 and 0.975 (inactive), respectively.
